A1 inh – inhibitors of the anti-apoptotic protein A1, read as caspase activation; hit rate 0.066% among 330,000; caspase activation, % (concentration not given with the values); MEF A1-2A-BIM cells, Caspase-Glo 3/7 luminescence, 3 h; percent of clofoctol response, vehicle zero;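 active means over half of replicate activation scores above 10%, or exactly half above 10 with the replicate mean above 10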
dFosB act – mouse delta FosB homodimer activation; purified delta FosB, TAMRA-CDK5 oligo fluorescence polarization; percent of positive-control signal above neutral wells; hit rate 0.99% among 340,000; activation, % at 25 µM;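 active means mean activation above about 17%, with every replicate also reaching it, limit read from the data, passing the limit was not always enough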
Target sequence (P13346 whole entry, looked up): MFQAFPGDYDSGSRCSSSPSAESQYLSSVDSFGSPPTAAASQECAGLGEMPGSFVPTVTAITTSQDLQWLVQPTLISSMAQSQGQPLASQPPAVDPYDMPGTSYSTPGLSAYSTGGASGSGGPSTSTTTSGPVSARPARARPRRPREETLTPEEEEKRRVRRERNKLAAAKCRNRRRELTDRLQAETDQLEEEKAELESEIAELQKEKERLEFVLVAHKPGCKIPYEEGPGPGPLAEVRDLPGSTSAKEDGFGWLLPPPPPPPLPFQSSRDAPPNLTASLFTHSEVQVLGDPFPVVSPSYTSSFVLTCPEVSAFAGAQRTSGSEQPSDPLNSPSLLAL
Neddyl block – cullin neddylation inhibition; TR-FRET cullin neddylation, biochemical; inhibition, % at 25 µM; hit rate 0.58% among 360,000; AID 651699; in the data active means inhibition above about 36%
Vif imaging – HIV Vif inhibition; HEK293T cells, Vif self-association by quenched fluorescence, imaging, 24 h; AID 602346; hit rate 0.35% among 340,000; inhibition, % at 7.49 µM; in the data active means inhibition above about 50%, passing the limit was not always enough
INS-1E GSIS act – GLuc luminescence reporter in INS-1E cells, primary screen for activators of glucose-dependent secretion of insulin; INS-1E GLuc reporter insulin secretion, 2-3 h; activation, % at 16.6 µM; hit rate 0.61% among 370,000; AID 743287;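 active means lowest replicate activation of at least 40%, so every replicate reaches that level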;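 further: 0% = median of neutral control wells and 100% = median of IBMX positive control wells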
Neddyl conf – confirmation of human cullin neddylation inhibitors; TR-FRET cullin neddylation biochemical assay; shares compounds with Neddyl block; calls only at 25 µM; hit rate 13% among 1,800; in the data active means inhibition above about 40%;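 further: neddylation substrate is the cullin 1 ring ligase complex with SKP2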
Starred values were filed as active, the others as inactive; i = inactive; ? = inconclusive; . = no result shown; + = active, no number. Only some compounds are listed: those with a hit (about 1.9% of all), similar ones and a draw of the others.

SMILES	A1 inh	dFosB act	Neddyl block	Vif imaging	INS-1E GSIS act	Neddyl conf
CC1(C)CC(=O)C2=C(C1)OC(N)=C(C#N)C2c1cc2c(cc1[N+](=O)[O-])OCO2 (stereo not drawn)	-0.2	-4.6	39.3*	2.0	.	i
Cc1cc(=O)oc2cc(OCC(=O)NC3(C#N)CCCCC3)c(Cl)cc12	.	-12.9	40.1*	-2.3	-8.7	i
Cc1cc(C)nc(NC(=O)/C=C/c2ccccc2Cl)n1	-5.1	-3.4	-12.1	.	.	.
CN1CCN(C(=O)C[C@@H]2C[C@H]3c4cc(NC(=O)NC5CCCC5)ccc4O[C@H]3[C@@H](CO)O2)CC1	.	.	.	.	8.4	.
COc1ccc(CNC(=O)C[C@H]2C[C@H]3c4cc(NC(=O)CC5CC5)ccc4O[C@H]3[C@@H](CO)O2)cc1	.	.	.	.	10.2	.
COc1cc(CNc2ccc(N3CCOCC3)c(C(=O)O)c2)ccc1OCC(N)=O	0.5	-1.3	41.9*	9.8	.	i
Clc1ccc(-c2ccc(-c3nn4c(-c5ccco5)nnc4s3)o2)cc1	0.8	-11.5	42.1*	5.3	.	i
CCOC(=O)C1=C(C)N=c2s/c(=C\c3ccc(OCC(=O)O)cc3)c(=O)n2C1c1ccc(Cl)cc1 (stereo not drawn)	-1.7	-19.5	9.1	-7.9	-3.4	.
COc1ccc(S(=O)(=O)Nc2c(NC3CCCCC3)c3ccccc3oc2=O)cc1OC	4.3	-6.1	40.9*	-5.5	-8.5	i
COc1ccc(C(=O)c2cc([N+](=O)[O-])ccc2N2CCOCC2)cc1	1.0	0.4	-29.9	?	0.5	.
O=C(Nc1ccnn1C1CCN(C2CCC2)CC1)c1ccccc1Cl	0.0	10.0	-1.0	4.1	64.5*	.
COc1ccc(OC)c2[nH]c(C(=O)N/N=C/c3ccccc3O)cc12	0.5	11.6	23.3	-1.6	5.6	.
CN=Cc1c(NC)nc2c(C)cccn2c1=O	0.2	-15.1	42.8*	-3.9	.	+
CCCCCNc1nc(N2CCCC2)c2c(c1C#N)CCN(C)C2	0.4	-6.6	44.0*	5.4	.	i
CNc1nc(N)c([N+](=O)[O-])c(NCc2ccccc2)n1	-0.4	1.6	-8.4	18.2	7.8	.
CCOC(=O)c1nn(-c2ccccc2C)c2nc(CC(C)C)c(C#N)c(=O)n12	-0.3	1.0	40.3*	8.1	.	i
CCCc1c(C)c(C#N)c2nc3ccccc3n2c1NCCCN1CCOCC1	0.2	-4.9	46.0*	6.3	.	i
COc1ccc(NC(=O)Nc2ccc3c(c2)C(=O)N([C@@H](C)CO)C[C@H](C)[C@@H](CN(C)S(=O)(=O)c2cccs2)OCCCC[C@@H](C)O3)cc1	.	.	.	.	3.1	.
C[C@H]1CN([C@@H](C)CO)C(=O)c2cc(NS(=O)(=O)c3cccs3)ccc2O[C@@H]1CN(C)Cc1ccc(Cl)c(Cl)c1	.	.	.	.	-15.6	.
NC(=O)c1ccc[n+]([C@H]2O[C@@H](COP(=O)([O-])OP(=O)(O)OC[C@H]3O[C@@H](n4cnc5c(N)ncnc54)[C@H](O)[C@@H]3O)[C@H](O)[C@@H]2O)c1	-1.1	3.0	51.8*	39.3	.	.
Cc1ccccc1S(=O)(=O)N1CC(=O)N2[C@H](CO)[C@@H](c3ccc(C#Cc4ccccc4)cc3)[C@@H]2C1	.	.	.	.	13.2	.
Cc1cccc(C(=O)Nc2sc3c(c2C(=O)O)CCC3)c1	-7.5	-7.0	30.2	-2.1	9.6	.
CCCCn1c(SCC(=O)c2ccc(OCC)cc2)nc2cc(S(N)(=O)=O)ccc21	-0.4	-7.7	-102.2	.	.	.
N#Cc1ccc2[nH]c(CO)c(-c3ccccc3)c2c1	0.7	-1.2	30.9*	-0.4	-19.9	i
COC(=O)Cn1c(=NC(=O)c2sc3ccccc3c2Cl)sc2cc(S(N)(=O)=O)ccc21	0.0	-2.1	-9.7	-6.2	2.9	.
SMILES	A1 inh	dFosB act	Neddyl block	Vif imaging	INS-1E GSIS act	Neddyl conf
COc1ccc(S(=O)(=O)N(C)C[C@@H]2Oc3ccc(NC(=O)Nc4ccc(F)cc4)cc3C(=O)N([C@@H](C)CO)C[C@@H]2C)cc1	.	.	.	.	-29.4	.
Cc1ccc(-n2nnc3c(=O)n(CC(=O)c4ccccc4)cnc32)cc1	-0.1	0.0	-13.3	3.4	6.6	.
O=C1/C(=C/c2cccc(Cl)c2)CSc2sccc21	-0.1	-5.0	-65.5	5.3	19.9	.
C[C@H](CO)N1C[C@H](C)[C@H](CN(C)CC2CC2)Oc2ncc(-c3ccc(F)cc3)cc2C1=O	.	.	.	.	4.6	.
Cc1ccc(NC(=O)Cn2cc(C(=O)C3CC3)c3ccccc32)c(C)c1	-0.7	-6.5	-31.6	5.4	-1.6	.
CC/C(C)=N\N=C\c1c(O)n(CC)c2cc(C3=NNC(=O)CC3)ccc12	0.5	-11.1	-6.7	5.2	.	.
CN(c1ccc(C(=O)NCC2CCCO2)cc1)S(C)(=O)=O (stereo not drawn)	-0.2	-9.1	2.0	8.5	-4.1	.
CC(=O)Nc1nc(C)c(C(C)=O)s1	-0.1	-5.9	3.0	-0.7	.	.
OCCCN=C1CCCc2c1[nH]c1ccc(Cl)cc21	0.2	-5.3	39.7*	-6.5	.	i
C[C@@H]1CN([C@H](C)CO)C(=O)c2cc(C3=CCCCC3)cnc2O[C@H]1CN(C)C(=O)c1ccncc1	.	.	.	.	-6.2	.
COc1ccc(-c2cc3nc(NCCN4CCCC4)n(C)c(=O)c3s2)cc1OC	.	.	49.5*	12.3	-4.6	+
Nc1ccc(C(=O)N/N=C/c2sc(N3CCOCC3)nc2-c2ccccc2)cc1	-0.6	-16.8	48.2*	-1.5	11.4	i
CCOC(=O)c1[nH]c2ccc(Cl)cc2c1NC(=O)/C=C/c1ccc2c(c1)OCO2	-0.9	2.9	41.9*	.	15.2	i
O=C1OC(c2ccccc2)=N/C1=C\C=C\c1ccco1	0.6	-1.4	44.8*	.	2.9	i
COc1ccc(/C=C/C(=O)Oc2ccc(/C=N/NC(=O)c3ccccc3)cc2)cc1OC	0.6	4.0	14.4	-8.5	128.9*	.
COc1cccc(NC(=O)N(C)C[C@@H]2Oc3ncc(C#Cc4ccc(F)cc4)cc3C(=O)N([C@@H](C)CO)C[C@H]2C)c1	.	.	.	.	-26.2	.
CNc1nc(N)c([N+](=O)[O-])c(NC2CCCCC2)n1	-0.9	-11.9	-14.0	-1.7	38.3	.
COc1ccccc1S(=O)(=O)N[C@H]1CC[C@H](CCn2cc(C3CCCCC3)nn2)O[C@H]1CO	.	.	.	.	-21.2	.
CC(=O)c1ccc(-c2ccc(C(=O)NCC(c3ccc(F)cc3)N3CCOCC3)o2)cc1 (stereo not drawn)	0.1	-20.5	57.4*	15.3	8.9	+
CCCNC(=O)N1CC2(CCN(C(=O)c3cnccn3)CC2)c2c([nH]c3cc(OC)ccc23)[C@H]1CO	.	.	.	.	-4.2	.
C[C@@H](NC(=O)Cn1cnc2c(OCc3ccccc3)ncnc21)c1cccc2ccccc12	0.0	26.0*	3.6	17.1	45.0	.
CCCCC(C(=O)NCCC(C)C)N(CCCN1CCOCC1)C(=O)c1snc(C(N)=O)c1N (stereo not drawn)	-0.2	-3.3	18.9	?	53.8*	.
Cc1cc(C(=O)N/N=C/c2sc(N3CCOCC3)nc2-c2ccccc2)c(C)o1	-0.5	-11.1	34.8	7.0	-18.6	.

High-throughput results deposited in PubChem BioAssay by several laboratories.
